The list is not random: actives were taken first. Their share in the collection is about 7.4%.
ELG1 genotox – inducers of genotoxicity in HEK293T ELG1-luciferase cells; HEK293T ELG1-luciferase reporter, luminescence, 16 h; Potency, µM (doses to about 46 µM), without a hit: top-dose activity change, positive = activation, usual class: activators; 330,000 compounds, 1.3% hits; AID 504466; also: % of control where 0% means no effect; nearly all actives have a fitted effect of over 60% in size
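Cells (2,000/well) expressing the ELG1-luciferase fusion are dosed by pin tool and kept 16 hr at 37 °C, 5% CO2. Signal comes from ONE-Glo luciferase reagent after 30 min at room temperature.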
Rab9 promoter act – Rab9 promoter activation | Huh7 Rab9 promoter-luciferase reporter, luminescence, 24 h | AID 485297 | 320,000 compounds, 2.8% hits | Potency, µM (titrated, usually from 9.22 µM), for inactives: at the highest dose activation, negative = inhibition, hits mostly activators; also: % of control where 0% means no effect; nearly all actives have a fitted effect of over 60% in size
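Luciferase signal after 10 min detection reagent at ambient indicates Rab9 promoter upregulation; stably transfected Huh7 cells were treated 24 h with compound in DMSO at 37 °C, 5% CO2.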
p53 reactivation – re-activators of mutant p53. H1299 p53-A138V BP100-luciferase reporter, luminescence, 24 h. Potency, µM (series often up to 92.2 µM), for the others: at the highest dose activity change, positive = activation, actives largely listed as activators. 320,000 compounds, 0.063% hits; also: % of control where 0% means no effect; nearly all actives have a fitted effect of over 45% in size
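p53-null H1299 cells stably carrying temperature-sensitive p53-A138V and a BP100-luciferase reporter were pinned with compounds (4-point, 1:5 series) and held 24 hrs at 37 deg C. Luminescence was read 10 min after detection reagent.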
FLuc modulator – inhibits or activates purified firefly luciferase, miR-21 counter-screen; P08659; Potency, µM (top dose mostly 57.5 µM), without a hit: top-dose activity change, negative = inhibition, most hits filed as inhibitors; purified FLuc, Km substrates, luminescence inhibition; 360,000 compounds, 6.9% hits; AID 588342;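 also: plate controls were vehicle for no effect and reference inhibitor for full effect; nearly all actives have a fitted effect of over 55% in size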
Target sequence (P08659 whole entry, looked up): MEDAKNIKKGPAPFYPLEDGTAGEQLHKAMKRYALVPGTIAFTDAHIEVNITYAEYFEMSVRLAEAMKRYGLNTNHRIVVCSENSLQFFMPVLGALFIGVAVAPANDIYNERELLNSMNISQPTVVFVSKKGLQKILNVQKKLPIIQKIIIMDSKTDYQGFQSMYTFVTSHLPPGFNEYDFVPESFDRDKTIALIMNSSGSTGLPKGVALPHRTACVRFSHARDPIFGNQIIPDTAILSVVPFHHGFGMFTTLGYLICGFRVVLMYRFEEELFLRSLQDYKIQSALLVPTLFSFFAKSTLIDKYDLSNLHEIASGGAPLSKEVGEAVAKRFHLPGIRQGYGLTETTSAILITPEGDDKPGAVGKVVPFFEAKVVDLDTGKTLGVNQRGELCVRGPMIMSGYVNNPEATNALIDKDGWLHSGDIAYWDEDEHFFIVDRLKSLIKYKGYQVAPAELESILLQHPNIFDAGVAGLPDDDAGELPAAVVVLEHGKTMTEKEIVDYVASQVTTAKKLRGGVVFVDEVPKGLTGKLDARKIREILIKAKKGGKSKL
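Purified P. pyralis luciferase (10nM final) with 10uM D-luciferin and 10uM ATP (Km levels) in 50mM Tris acetate pH 7.5, 10mM Mg acetate, 0.01% Tween-20, 0.05% BSA; qHTS 6-point titration, ~60 µM downward; luminescence read.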
NPC1 promoter act – NPC1 promoter activation; Huh7 NPC1 promoter luciferase reporter, 24 h; Potency, µM (top dose mostly 9.22 µM), for inactives: at the highest dose activation, most hits filed as activators; AID 485313; 320,000 compounds, 2.4% hits; also: % of control where 0% means no effect; nearly all actives have a fitted effect of over 60% in size
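Huh7 reporter cells (NPC1 promoter driving luciferase) are dosed with compound for 24 h at 37 °C, 5% CO2; luciferase detection reagent is then added and luminescence measured after 10 min at ambient temperature.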
SMN2 splice up – enhancers of SMN2 splice variant expression; Potency, µM (highest dose often 46.1 µM), inactives show at the top dose activity change, positive = activation, most hits filed as activators; 210,000 compounds, 2.8% hits; AID 1458; HEK293 SMN2-luciferase splicing reporter, luminescence, 30-36 h; also: % of control where 0% means no effect; nearly all actives have a fitted effect of over 55% in size
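HEK293 cells carry an SMN2 minigene-luciferase reporter in which exon 7 inclusion puts luciferase in frame. Cells were seeded at 2000 cells/well, attached for 10-12 hours, then exposed to compounds for 30-36 hours at 37C before ONE-Glo luminescence.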
An asterisk follows results filed as active; ? = inconclusive; nt = no result shown; [ ] = remark or other dose. Calls follow the shape of the dose curve; as a rule, active = well fitted curve in the direction sought with a large enough effect; inconclusive = small, poorly fitted or top-dose-only effect, or another doubt; inactive = no such curve, though single readings can be large; an effect the other way counts as inactive or inconclusive. Potency is read from the fitted curve at half-maximal effect.

SMILES | ELG1 genotox | Rab9 promoter act | p53 reactivation | FLuc modulator | NPC1 promoter act | SMN2 splice up
COc1ccc(Nc2cc(C(=O)NCc3ccco3)c3ccccc3n2)c(OC)c1 | -5.9% | -3.5% | 1.6% | 15.1µM* | -2.7% | 3.7%
CCC(=O)Nc1nnc(S(=O)(=O)N(C)c2ccccc2)s1 | 0.7% | 1.7% | -0.4% | 0.3% | -2.7% | nt
O=C(O)c1ccc(N/N=C/c2cc3cc4c(cc3nc2Cl)OCCO4)cc1 | 1.16µM* | 0.1µM* | -3.0% | 0.0239µM* | 0.282µM* | nt
O=C(CNC(=O)c1cccs1)Nc1ccc2c(c1)OCCO2 | 1.64µM* | 1.12µM* | 10.2% | 6.01µM* | 1.26µM* | nt
Cc1ccc(-c2cc(-c3ccccc3)no2)cc1 | ? | 0.316µM* | ? | 0.301µM* | 0.631µM* | nt
O=C(NC(=S)Nc1ccc2c(c1)OCCO2)c1ccccc1 | ? | 0.891µM* | 12.4% | 1.2µM* | 0.631µM* | 7.08µM*
CCC[C@@H]1Cc2ccccc2N1C(C)=O | 1.6% | 8.1% | 7.8% | 2.4% | 4.4% | nt
CNC(=O)C1CCC(Cn2c(=O)c3sccc3n(CC(=O)Nc3ccc(C)c(C)c3)c2=O)CC1 (stereo not given) | nt | nt | nt | -8.5% | nt | nt
COCCn1c(-c2ccccc2)nc2oc3ccccc3c(=O)c2c1=O | -0.9% | 4.2% | 16.9% | 3.3% | -3.7% | -1.9%
COc1cc(SC)ccc1C(=O)Nc1cccc(C2OCCCO2)c1 | 2.8% | 1.41µM* | 15.0% | 16.9µM* | 3.55µM* | nt
CCOc1ccc(NS(=O)(=O)c2ccc3[nH]cc(C(=O)N4CCCC4)c(=O)c3c2)cc1 | nt | nt | nt | ? | nt | 4.1%
CNC(=S)N/N=C/c1ccc2c(c1)OCCO2 | ? | 25.1% | 22.4% | ? | 9.1% | 1.8%
CCC(=O)Nc1cc(-c2cn3cccnc3n2)ccc1OC | nt | nt | nt | 3.4% | nt | nt
COc1ccccc1OCCCC(=O)Nc1nccs1 | ? | 2.24µM* | 17.7% | 12µM* | ? | nt
Cc1ccc2c(c1)Oc1ccc(NC(=O)CCl)cc1C(=O)N2 | 6.4% | -38.8% | -14.5% | -3.9% | -19.2% | -64.1%
Nc1ccc2nn(-c3ccc(F)cc3)nc2c1 | 3.26µM* | 1.41µM* | nt | 4.26µM* | 0.891µM* | nt
Cc1ccc2c(c1)COc1c3ccc(C(=O)O)cc3nn1-2 | -0.6% | ? | -8.3% | 1.35µM* | -22.0% | nt
Nc1nc2c(ncn2[C@@H]2C=C[C@@H](CO)C2)c(=O)[nH]1 | nt | nt | nt | nt | nt | -12.7%[9.22 µM]
COc1ccc(C(=O)c2oc3nc(C)cc(C)c3c2N)cc1 | 0.5% | 17.6% | 14.5% | 12µM* | 0.0% | -8.7%
CSc1ncccc1C(=O)Nc1cc(C)ccn1 | 4.6% | 4.6% | 14.6% | 1.7% | 5.1% | nt
O=C(Nc1cc([N+](=O)[O-])ccc1O)c1ccc2c(c1)C(=O)N(Cc1ccco1)C2=O | 3.4% | 3.98µM* | -1.7% | ? | 3.98µM* | nt
COc1ccc2[nH]cc(CCNc3cc(-c4ccccc4C(F)(F)F)ncn3)c2c1 | nt | nt | nt | nt | nt | -2.5%
CCc1nn(CC(=O)NC(C)CCc2ccccc2)c(=O)c2cc3c(OC)cccc3n12 (stereo not given) | nt | nt | nt | -2.3% | nt | 0.5%
c1ccc(C2CCCN(Cc3nc(CC4CC4)no3)CC2)cc1 (stereo not given) | 11.5% | 23.7% | 5.7% | 23.9µM* | 10.7% | 4.8%
Cc1occc1C(=O)Nc1cccc2ccccc12 | 5.8µM* | 1.58µM* | ? | 2.69µM* | 2µM* | 3.16µM*
SMILES | ELG1 genotox | Rab9 promoter act | p53 reactivation | FLuc modulator | NPC1 promoter act | SMN2 splice up
O=C(CSCc1ccccc1Cl)Nc1ccc2c(c1)OCCO2 | ? | 1.58µM* | ? | 6.75µM* | 1.78µM* | 45.1%
NC(=Nc1ccccc1)NC(=O)c1nc(Cl)c(N)nc1N | nt | ? | nt | nt | ? | 14.1µM*
CC(=O)NC1=NC(=O)/C(=C/c2cc(C)n(-c3cccc(C(=O)O)c3)c2C)S1 | -0.3% | -7.1% | 0.1% | 15.1µM* | -8.2% | nt
O=C(c1ccc(CSc2nc3ccncc3n2Cc2ccc(F)cc2)cc1)N1CCCCCC1 | nt | nt | nt | ? | nt | -39.1%
COc1ccc(CNC(=O)Cc2ccc(NC(=O)C3=C(C)OCCS3)cc2)cc1 | 16.4µM* | ? | ? | 1.2µM* | 23.6% | nt
Cc1ccc(C(=O)Nc2ccc3c(c2)OCCO3)o1 | 3.26µM* | ? | 18.4% | 3.01µM* | ? | nt
COc1ccc(-c2c(C)nn3c(N4CCN(c5cc(Cl)ccc5C)CC4)cc(C)nc23)cc1OC | nt | nt | nt | 1.8% | nt | 8.5%
CN(C)S(=O)(=O)c1ccc(Cl)c(NC(=O)COC(=O)CCC2CCCCC2)c1 | -3.1% | nt | -2.4% | nt | nt | nt
CS(=O)(=O)Nc1ccc(C2=NN(C(=O)c3ccco3)C(c3ccc(F)cc3)C2)cc1 (stereo not given) | -4.1% | -2.6% | -6.7% | -2.7% | -3.0% | -56.5%
COc1ccc(/C=C2/SC(=S)N(CCC(=O)O)C2=O)cc1 | -4.0% | -12.1% | -6.2% | 5.36µM* | -8.0% | -13.1%
O=C(/C=C/c1ccc(O)c([N+](=O)[O-])c1)c1ccc2ccccc2c1 | 0.0% | 1.7% | ? | 7.57µM* | 22.5% | nt
COc1nc(-c2ccc(C)cc2)ccc1-c1noc(-c2ccccc2Br)n1 | nt | nt | nt | ? | nt | 1.1%
CCCNC(=O)CCCN1C(=O)CCn2nc(-c3cccn3C)cc21 | nt | nt | nt | -1.3% | nt | nt
